Measurements taken from ChEMBL document CHEMBL3988442, “University of Dundee, Small-Polar-MMV Screening Library” (2021).
Hit rate of the full screen: of about 48,000 compounds, about 13,000 (27%) showed an effect of 50% or more. Some of the results follow.

The compounds below were run on Wolbachia pipientis (assay: Anti-Wolbachia Cell-Based Screen). Details: 5 µM.
Assay type: functional
Parameters: scale not given: in the data most compounds retested in dose-response had high values

Compound	Percent Effect [%]
CC(C)(C)c1ncc2c(n1)CN(C(=O)C(C)(C)n1cccc1)C2	2.811
CC(Cn1cccn1)NC(=O)NCc1ccc(S(N)(=O)=O)cc1 (stereo unspecified)	4.625
COc1cccc(CNC(=O)CC2CSc3ncc(C)c(=O)n32)c1 (stereo unspecified)	19.59
CCC(C(=O)N(Cc1ccccn1)C1CCCCC1)n1cccn1 (stereo unspecified)	5.317
Cn1ncc(N2CCC(CNC3CC(C)(C)CC(C)(C)C3)C2)cc1=O (stereo unspecified)	8.981
CN(C)c1nccc(C2CCN(C3CCCCC3O)CC2)n1 (stereo unspecified)	139.6
CCc1n[nH]c(C(=O)N2CCCC3(CN(C)C(=O)O3)C2)c1C (stereo unspecified)	-7.274
Cc1cc(N2CCC(N(C)C(=O)c3ccccc3)CC2)nc(C)n1	-0.5132
CC(C)C(N)C1=N/C(=C2\N=CN=N2)NO1 (stereo unspecified)	-4.222
CC(C)CNC(=O)[C@H]1CCS(=O)(=O)[C@@H]2CN(CC(C)C)C[C@H]12.O=C(O)C(F)(F)F	102.6
Cn1ccnc1CN1CCN(CC(O)c2ccc(F)cc2)CC1 (stereo unspecified)	154.5
COc1ccc(NC(=O)CCc2c(C)nc3cc(O)nn3c2C)cn1	3.127
CN(C)C(=O)c1cccc(C2CCN(c3ncccn3)CC2)n1	135.8
O=C(Cc1csc(-c2cccc(Cl)c2)n1)NCc1cccc(C(=O)O)c1	106.6
CCCc1nc(NC2(COC)CCCC2)c2cnn(C)c2n1	85.47
O=C(O)C(F)(F)F.c1ccc(CCNCC2Cn3nncc3CO2)cc1 (stereo unspecified)	-6.101
Cc1cc(NC(=O)CN2CCCC(Cn3cncn3)C2)on1 (stereo unspecified)	0.4633
COCC(=O)N1CCc2nc(C)nc(NC(C)C)c2CC1	69.97
Cc1nnc(NCc2ccc(N3CCC(CO)CC3)cc2)c(C#N)c1C	12.23
CC(C)n1cnnc1CN1C(=O)CCc2ccccc21	-28.4
CN(Cc1ccc(CCC(C)(C)O)cc1)Cc1cccc(O)c1	-7.089
CNC(=O)[C@H]1C[C@H]2OCC[C@H]2N(CC2CCOCC2)C1.O=C(O)C(F)(F)F	-4.721
Cc1cnn(CC2CN(Cc3nnc(-c4occc4C)o3)CCO2)c1 (stereo unspecified)	-2.933
CC(=O)NC1CC(C)(C)Cc2c1cnn2-c1cccc(F)c1 (stereo unspecified)	27.72
COCCN(C)C[C@H]1CC[C@@H](Cc2ccc3c(cnn3C)c2)O1	-8.226
CC(C)c1nc(CNc2ccc(CNS(C)(=O)=O)cc2)cs1	-10.73

Compound	Percent Effect [%]
CC(C)CNC(=O)c1ccc(NC(=O)NC(C)c2ccccn2)cc1 (stereo unspecified)	-15.83
Cc1cc(N2CCC3(CCCN(C4CCOCC4)C3=O)C2)ccn1 (stereo unspecified)	118.2
CC1COc2ccccc2N1C(=O)c1cscn1 (stereo unspecified)	-0.3654
Cc1cncc(C(=O)N2CCC3(CC2)C(=O)Nc2ccccc23)c1	-7.764
CN(C)CCN1CCOCC12CCN(C(=O)C1CC1)CC2.O=C(O)C(F)(F)F.O=C(O)C(F)(F)F	105.8
CC(C)CN1CCS(=O)(=O)[C@@H]2CCN(S(=O)(=O)CC(C)C)CC[C@@H]21.O=C(O)C(F)(F)F	-0.8095
Cc1ncc(CN2CCOC(CN(C)c3cccnn3)C2)s1 (stereo unspecified)	-7.672
CC(C)(O)CCc1ccc(C(=O)N2CCN(CC3CCCC3)CC2)cc1	-6.284
CCc1[nH]ncc1C(=O)N1CCCC(n2cccn2)C1 (stereo unspecified)	-0.4405
O=C(c1ccc(O)nc1)N1CCc2ccc(O)cc2C1	-1.234
O=C(O)C(F)(F)F.O=C1NC2(CCN(C(=O)c3ccccc3)CC2)CC1c1cccnc1 (stereo unspecified)	-9.682
Cn1cnc2c1C(COCc1ccccc1)N(Cc1ccncc1)CC2.O=C(O)C(F)(F)F.O=C(O)C(F)(F)F.O=C(O)C(F)(F)F (stereo unspecified)	-5.71
Cc1ccc(N2CCCC3(CCN(C(=O)C4CC4)C3)C2)nn1 (stereo unspecified)	2.415
CCC(=O)N1CCC(c2nnc(Cn3cccn3)n2C2CC2)CC1	6.186
Cc1ccc([C@@H]2CN(S(=O)(=O)c3ccccc3)C[C@H]2N(C)C)cc1	-8.566
Cc1ccccc1NC(=O)Nc1cc(N2CCCC2)ncn1	-4.653
C[C@@H]1CN(C(=O)c2ccc(=O)[nH]c2)CC[C@@]1(O)C1CCOCC1	-4.844
Cc1ccc(OC2CCN(C(=O)Cc3c(C)[nH]c(=O)[nH]c3=O)CC2)cc1	33.83
CCC(CO)N(Cc1cccc(-n2cccn2)c1)Cc1cccs1 (stereo unspecified)	3.193
COc1ccccc1[C@@H]1CN(Cc2c(C)noc2C)C[C@H]1C(=O)O	-13.6
Cc1cc(-c2nccs2)nc(C2CCN(Cc3ccccn3)CC2)n1	103.9
Cc1ccc(NC2CCN(C(=O)C(C)n3cncn3)CC2)nn1 (stereo unspecified)	101.5
O=C(O)c1ccc2c(CN3CCCC3)c[nH]c2c1	-9.8
Cc1ccc(CN(C)CC(=O)NC2(C)CCS(=O)(=O)C2)cc1 (stereo unspecified)	2.715
COCC1CC2(CCN(Cc3nc(C)cs3)CC2)CO1 (stereo unspecified)	102
O=C(NCCCn1ccnc1)Nc1ccn(CCc2ccccn2)n1	-2.122

Compound	Percent Effect [%]
CC(C)(C)c1nnc(CN2CCN(CC(O)c3ccccc3)CC2)o1 (stereo unspecified)	-4.717
O=c1[nH]nc2c(N3CCOCC3)nccn12	105.6
CCc1ccc(CN2CCC3(CC2)NC(=O)CC3c2ccncc2)o1.O=C(O)C(F)(F)F.O=C(O)C(F)(F)F (stereo unspecified)	-16.11
CCCC(C(=O)NC1CCN(S(C)(=O)=O)CC1)n1cccc1 (stereo unspecified)	-3.816
Cc1cccc(S(=O)(=O)N2Cc3c(CN(C)C)nn(C)c3C2)c1	-7.774
OCCn1cc(CN2CCN(CCOc3ccccc3F)CC2)cn1	2.742
COc1cccc(CC(=O)N2CC[C@@H](OC)[C@@H]2Cc2cccnc2)c1.O=C(O)C(F)(F)F	137.5
CNc1ncc(-c2csc(NC(=O)C[C@H]3COCCN3)n2)cn1.Cl	71.35
CC(C)N(C)CCNC(=O)N(C)CC1CCOCC1	-11.44
CC(Cn1cncn1)NC(=O)Nc1ccc(F)cc1OCC1CC1 (stereo unspecified)	4.941
Cc1ccn(-c2cncc(C(N)=O)c2)n1	-45.7
COCC(C)N(C)C(=O)NC1CCN(c2ncccn2)CC1 (stereo unspecified)	0.8848
COCCOc1ccccc1C(=O)N(C)Cc1ncc(C)c(OC)c1C	-3.129
Cc1cc(CN(C)C(=O)C2CCCN(C(=O)c3cccs3)C2)no1 (stereo unspecified)	-2.385
COc1ccnc(CNc2nc(C)nc(C)c2C)c1	-1.425
CCCSc1ncc(C2CC(=O)NCc3nc4ccccn4c32)cn1 (stereo unspecified)	2.221
CSCCC(=O)N1CCCN(Cc2cnn(C(C)C)c2)CC1	82.47
Cc1cccc(NC(=O)NCC2(N3CCOCC3)CCSC2)c1 (stereo unspecified)	9.501
COCC1Cn2nnc(-c3cnn(C)c3)c2CN1Cc1ccc(C)s1.O=C(O)C(F)(F)F (stereo unspecified)	-9.357
Cc1cccc(CN2C(=O)CO[C@@H]3CN(Cc4nccn4C)C[C@H]32)c1.O=C(O)C(F)(F)F	6.159
CN1N=C(C(=O)N2CCCC(CCc3ccccc3)C2)CCC1=O (stereo unspecified)	-44.22
CN(C)CCn1c2c(ccc1=O)CCN(Cc1cnn(C)c1)CC2.O=C(O)C(F)(F)F.O=C(O)C(F)(F)F	120.7
O=C(O)c1c[nH]c2cc(NS(=O)(=O)c3cc(F)ccc3Cl)ccc12	93.61
CC(SCCC(=O)NC(N)=O)c1c(F)cccc1F (stereo unspecified)	-3.785
CNc1cncc(C2CCCN2Cc2ccn(C)n2)n1 (stereo unspecified)	90.43
CC(=O)Nc1ccc(CN2CCc3[nH]cnc3C2c2nccn2C)cc1 (stereo unspecified)	16.2

Compound	Percent Effect [%]
COc1ccccc1C(=O)N1CCN(C(=O)CCCc2cn[nH]c2)CC1	9.231
CC1(C)[C@H]2CC=C(CN3CCCn4nc(CNS(C)(=O)=O)cc4C3)[C@@H]1C2	-5.008
CCc1ccccc1NC(=O)NCc1nnc(SC)n1C	130.1
CC(C)Oc1ccc(CN2CCCC(N3CCCC3)C2)cc1CO (stereo unspecified)	-11.2
Cn1ccc2c(-c3ccc(NCCO)nn3)ccnc21	2.598
CNS(=O)(=O)c1ccc(CN2CCCN(c3ccccc3)CC2)cc1	23.15
CS(=O)(=O)c1cc(Cl)cnc1C1CCCN(C(=O)C2CCOCC2)C1 (stereo unspecified)	120.4
CC(=O)N(C)c1nc(CN2CCOC(Cn3cccn3)C2)cs1 (stereo unspecified)	-26.66
CNC(=O)[C@H]1C[C@@H]2CN(C(=O)NC(C)C)C[C@H]1O2	-20.87
CCCc1cc(C(=O)N(Cc2cccnc2)C2CCCCC2)[nH]n1	21.65
Nc1ncccc1C(=O)NCc1cccc(Cl)c1	135.3
O=C(O)C(F)(F)F.O=C(c1ccco1)N1CCOC2(COCCN(c3ncccn3)C2)C1 (stereo unspecified)	-16.99
Cc1occc1C(=O)NCC(=O)NCCOc1ccc2c(c1)CCC2	29.83
CC(=O)N1CCN(c2nc(C(F)(F)F)nc3sc(C)c(C)c23)CC1	10.88
CS(=O)(=O)N1CCC(NCC2(N3CCOCC3)CCCCC2)CC1	-12.17
Cc1cc(C)n(CC(=O)N2CCCCC2CCc2cccs2)c(=O)n1 (stereo unspecified)	103.5
COc1cc(F)cc(NC(=O)NCc2cccc(N(C)C)n2)c1	5.244
CSCCC(=O)N1CCN(CC(O)C(C)(C)C)CC1 (stereo unspecified)	-10.5
CS(=O)(=O)N1CCCCC12CCCN(Cc1nccs1)C2.O=C(O)C(F)(F)F (stereo unspecified)	-3.648
CC(NC(=O)Nc1nccs1)c1ccncc1 (stereo unspecified)	-0.7222
Cc1cccc(CN2CC3(CCN(C4CCOC4)CC3)OCC2=O)n1.O=C(O)C(F)(F)F.O=C(O)C(F)(F)F (stereo unspecified)	100.8
FC(F)Oc1ccccc1CN1CCCC(c2nccn2CC2CC2)C1 (stereo unspecified)	-15.63
CCOC(=O)CNc1nc(C(C)(C)C)nc2c1cnn2C	2.145
